Our source for the outcome and AC50 values is PubChem BioAssay (EPA / NIEHS).

Inconclusive results are not listed. Active and inactive are the calls of the source. Rule for the calls: active = hit-call score of the fitted dose curve at least 0.9, where 1 is the maximum; inconclusive = response in the unintended direction; inactive = score below 0.9.

human CYP4F12, CYP4F12 (gene 66002), sequence (Q9HCS2 whole entry, looked up): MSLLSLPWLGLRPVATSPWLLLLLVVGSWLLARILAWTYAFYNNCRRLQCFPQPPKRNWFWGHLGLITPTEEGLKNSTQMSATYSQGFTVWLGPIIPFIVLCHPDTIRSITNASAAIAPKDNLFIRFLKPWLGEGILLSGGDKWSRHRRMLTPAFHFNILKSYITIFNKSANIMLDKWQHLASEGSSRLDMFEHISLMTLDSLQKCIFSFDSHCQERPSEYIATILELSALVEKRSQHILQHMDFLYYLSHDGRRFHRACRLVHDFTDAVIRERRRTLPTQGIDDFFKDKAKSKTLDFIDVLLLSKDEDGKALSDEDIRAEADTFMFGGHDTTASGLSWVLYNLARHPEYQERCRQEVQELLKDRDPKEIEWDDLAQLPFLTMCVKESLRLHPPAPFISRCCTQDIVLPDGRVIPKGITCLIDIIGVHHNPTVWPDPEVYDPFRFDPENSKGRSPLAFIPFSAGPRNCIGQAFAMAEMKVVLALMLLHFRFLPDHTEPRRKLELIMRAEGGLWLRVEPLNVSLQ
human AMP-activated Protein Kinase, alpha 1 (AMPKa1), PRKAA1 (gene 5562), sequence (Q13131 whole entry, looked up): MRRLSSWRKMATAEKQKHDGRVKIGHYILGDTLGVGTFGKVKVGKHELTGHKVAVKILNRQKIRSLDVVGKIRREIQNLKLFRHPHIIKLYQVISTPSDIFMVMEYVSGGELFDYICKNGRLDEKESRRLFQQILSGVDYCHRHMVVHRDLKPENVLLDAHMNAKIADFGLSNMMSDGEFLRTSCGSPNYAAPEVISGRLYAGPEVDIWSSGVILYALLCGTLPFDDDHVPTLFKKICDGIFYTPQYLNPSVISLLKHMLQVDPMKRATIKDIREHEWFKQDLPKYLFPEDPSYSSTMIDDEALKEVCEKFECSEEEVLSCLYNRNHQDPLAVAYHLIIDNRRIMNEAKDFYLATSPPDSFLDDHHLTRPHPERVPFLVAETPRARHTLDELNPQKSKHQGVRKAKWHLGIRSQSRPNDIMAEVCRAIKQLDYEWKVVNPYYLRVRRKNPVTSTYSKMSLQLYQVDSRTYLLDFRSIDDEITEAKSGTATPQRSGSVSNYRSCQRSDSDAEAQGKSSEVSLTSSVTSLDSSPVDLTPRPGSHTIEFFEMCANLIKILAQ
human Acetylcholinesterase (AChE), ACHE (gene 43), sequence (P22303 whole entry, looked up): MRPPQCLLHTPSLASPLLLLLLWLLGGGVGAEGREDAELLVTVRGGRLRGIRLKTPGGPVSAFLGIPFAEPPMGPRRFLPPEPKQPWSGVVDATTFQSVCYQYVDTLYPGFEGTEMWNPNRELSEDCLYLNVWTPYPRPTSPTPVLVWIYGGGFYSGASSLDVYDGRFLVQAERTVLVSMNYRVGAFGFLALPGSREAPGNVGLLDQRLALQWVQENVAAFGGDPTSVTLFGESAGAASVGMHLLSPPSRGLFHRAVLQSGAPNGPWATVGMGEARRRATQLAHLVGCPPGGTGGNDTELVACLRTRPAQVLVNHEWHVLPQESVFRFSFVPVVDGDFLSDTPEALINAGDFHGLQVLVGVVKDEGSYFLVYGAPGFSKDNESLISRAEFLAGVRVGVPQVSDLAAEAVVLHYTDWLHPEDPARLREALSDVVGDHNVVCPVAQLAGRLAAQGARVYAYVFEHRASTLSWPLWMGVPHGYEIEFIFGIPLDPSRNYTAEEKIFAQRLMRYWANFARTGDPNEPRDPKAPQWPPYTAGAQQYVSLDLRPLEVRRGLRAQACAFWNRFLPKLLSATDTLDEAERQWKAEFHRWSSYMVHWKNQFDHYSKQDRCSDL

One assay concerns the target human CYP4F12, CYP4F12 (gene 66002) (UniProt Q9HCS2). The assay can be described thus: NVS_ADME_hCYP4F12: NovaScreen (NVS) CYP450-related Enzyme Activity (ADME) Assay for human CYP4F12 (AID 2283111). The method in brief:
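Cell-free fluorescence assay of recombinant human CYP4F12 activity on a specific substrate, read 0.5 h after dosing. Primary screen in duplicate at 10 uM, then concentration series for actives; loss of signal fitted against acetonitrile negative control.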
On to `Cc1ccc([N+](=O)[O-])cc1`, for which the compound was classed as inactive.

Regarding `CCN(CC)N=O`, the AC50 (usually the midpoint of the concentration-response curve, whichever way the signal moves) was 6.21 µM (active).

Consider `CCOc1cccc(C2(N3CCN(c4ccccc4)CC3)CCC(C)CC2)c1` (stereo not given), for which the AC50 was 4.36 µM (active).

Regarding `Clc1ccccc1Cl`, the AC50 was 1.91 µM (active).

The target of the next assay is Cytochrome P450 2C19 (Homo sapiens) (UniProt P33261). The assay can be described thus: NVS_ADME_hCYP2C19: NovaScreen (NVS) CYP450-related Enzyme Activity (ADME) Assay for human CYP2C19 (AID 2283113).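 For AC50: potency for inhibition seen as loss of fluorescent signal.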 The gist of the method: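 Biochemical CYP2C19 inhibition screen: insect-cell recombinant protein plus fluorescent substrate, 1 h, fluorescence intensity. Acetonitrile defined baseline activity. Single 10 uM concentration in duplicate, with concentration-response follow-up for actives.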
Turning to `C[C@]12C=CC3=C4CCC(=O)C=C4CC[C@H]3[C@@H]1CC[C@@H]2O`, the AC50 was 5.75 µM (active).

As for `Nc1ccc(Cl)cc1N`, the call was inactive.

In the case of `Nc1ccc([N+](=O)[O-])cc1`, the AC50 was 6.15 µM (active).

Take `Clc1ccc(C(c2ccc(Cl)cc2)C(Cl)Cl)cc1`: the AC50 was 4.79 µM (active).

Take `Nc1ccc(Cc2ccc(N)cc2)cc1`: the AC50 was 14.4 µM (active).

As to `CCCCOC(=O)c1ccccc1C(=O)OCc1ccccc1`, the AC50 is 2.72 µM (active).

The next assay concerns the target human Acetylcholinesterase (AChE), ACHE (gene 43) (UniProt P22303). Put plainly: NVS_ENZ_hAChE: NovaScreen (NVS) Enzymatic Assay for human Acetylcholinesterase (AChE) (AID 2283129). The gist of the method: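 Cell-free colorimetric enzyme-activity assay; compounds read 0.33 hour after dosing, loss of signal vs DMSO baseline. Primary screen in duplicate at 25 uM single concentration, with active compounds retested in concentration series.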
For `CCCCC(CC)COC(=O)c1ccc(C(=O)OCC(CC)CCCC)c(C(=O)OCC(CC)CCCC)c1` (stereo not given), the call was inactive.

`CCCCCCCCOC(=O)c1ccc(C(=O)OCCCCCCCC)c(C(=O)OCCCCCCCC)c1`: the compound was called inactive.

Turning to `Cc1ccc(N=C=O)cc1N=C=O`, the AC50 was 8.65 µM (active).

For the compound `CNC(=O)Oc1cccc2c1OC(C)(C)C2`, the AC50 was 0.497 µM (active).

On to `CCCCCOC(=O)c1ccccc1C(=O)OCCCCC`, for which the call was inactive.

`CCC[CH2][Sn]([Cl])([CH2]CCC)[CH2]CCC`: the compound was classed as inactive.

The target of a further assay is human AMP-activated Protein Kinase, alpha 1 (AMPKa1), PRKAA1 (gene 5562) (UniProt Q13131). The assay can be described thus: NVS_ENZ_hAMPKa1: NovaScreen (NVS) Enzymatic Assay for human AMP-activated Protein Kinase, alpha 1 (AMPKa1) (AID 2283130). The protocol:
NVS_ENZ_hAMPKa1 is a biochemical, single-readout assay that uses extracted gene-proteins in a cell-free assay. Measurements were taken 1 hour after chemical dosing in a 384-well plate.NVS_ENZ_hAMPKa1 is one of one assay component(s) measured or calculated from the NVS_ENZ_hAMPKa1 assay. It is designed to make measurements of enzyme activity, a form of enzyme reporter, as detected with fluorescence intensity signals by Fluorescence and electrophoretic mobility shift technology.Data from the assay component NVS_ENZ_hAMPKa1 was analyzed into 1 assay endpoint. This assay endpoint, NVS_ENZ_hAMPKa1, was analyzed in the positive analysis fitting direction relative to DMSO as the negative control and baseline of activity. Using a type of enzyme reporter, loss-of-signal activity can be used to understand changes in the enzymatic activity as they relate to the gene PRKAA1. Furthermore, this assay endpoint can be referred to as a primary readout, because this assay has produced multiple assay endpoints where this one serves a enzymatic activity function. To generalize the intended target to other relatable targets, this assay endpoint is annotated to the kinase intended target family, where the subfamily is serine/threonine kinase.
Binding assays used specific radioligands (tritiated, iodinated) with non-radioactive competitive displacement ligands in agonist or antagonist protocols (as indicated) and various reference compounds and inhibitors to titrate specific binding to receptors and transporters. Most enzyme assays (CYPs, kinases, phosphatases, proteases, HDACs) used recombinant protein and specific substrates (fluorescence mostly, some colorimetric and radioactive) and inhibitors, followed by a biochemical separation of substrate and product. All assays for the biochemical HTS were initially run in duplicate at a single concentration (10 uM for CYP450 assays and 25 uM for all others). Assay-chemical combinations meeting a pre-defined threshold (e.g., 30% inhibition and other criteria defined below) were then run in singleton concentration-response format with maximum concentration of 20 uM for CYPs and 50 uM for all others. Each assay was run with positive and negative controls, and concurrent controls on every plate. The follow-up (secondary) screen tested active chemical-pairs in concentration series, as well as a few additional assays not tested in the primary screen, some selected negative inactives, and several cases re-run in the concentration series for confirmatory purposes.
As for `CCCCC(CC)COC(=O)c1ccc(C(=O)OCC(CC)CCCC)c(C(=O)OCC(CC)CCCC)c1` (stereo not given), the compound was classed as inactive.

Consider `CCN(CC)N=O`, for which the compound was classed as inactive.

Take `O=C(Oc1ccc(Br)cc1)N1CCN2CCC1CC2`: the result was inactive.

Take `Oc1ccccc1Cl`: the compound was called inactive.

In the next assay the target is human Caspase 5 (CASP5), CASP5 (gene 838) (UniProt P51878). Put plainly: NVS_ENZ_hCASP5: NovaScreen (NVS) Enzymatic Assay for human Caspase 5 (CASP5) (AID 2283137). The method in brief: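 Recombinant E. coli-expressed human caspase 5 in a cell-free enzyme assay; fluorescence intensity read 2 hours after chemical dosing. Single-concentration duplicate screen at 25 uM, then concentration-response up to 50 uM for hits; DMSO negative control.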
human Caspase 5 (CASP5), CASP5 (gene 838), sequence (P51878 whole entry, looked up): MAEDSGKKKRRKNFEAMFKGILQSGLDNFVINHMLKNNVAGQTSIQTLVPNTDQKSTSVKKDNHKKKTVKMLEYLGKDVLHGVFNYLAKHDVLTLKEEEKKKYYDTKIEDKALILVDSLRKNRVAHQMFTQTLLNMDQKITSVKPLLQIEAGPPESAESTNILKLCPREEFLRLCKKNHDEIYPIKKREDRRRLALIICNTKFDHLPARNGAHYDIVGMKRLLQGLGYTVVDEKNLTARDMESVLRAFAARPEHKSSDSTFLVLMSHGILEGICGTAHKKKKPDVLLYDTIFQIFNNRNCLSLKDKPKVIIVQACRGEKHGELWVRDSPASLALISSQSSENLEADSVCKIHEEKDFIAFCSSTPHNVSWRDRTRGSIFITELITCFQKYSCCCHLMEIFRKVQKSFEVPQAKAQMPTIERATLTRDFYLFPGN
As to `c1ccc(C2CO2)cc1` (stereo not given), the compound was called inactive.

As for `Nc1ccc(Cl)cc1N`, the result was inactive.

Turning to `Cc1ccc(N=C=O)cc1N=C=O`, the outcome was inactive.

Regarding `CN(C)[C@@H]1C(=O)C(C(N)=O)=C(O)[C@@]2(O)C(=O)C3=C(O)c4c(O)cccc4[C@@](C)(O)[C@H]3C[C@@H]12`, the AC50 was 10.9 µM (active).

Regarding `Cc1cccc(N)c1N`, the compound was called inactive.
